Screening data from PubChem BioAssay.
IDE inh = human IDE inhibitors in live cells, primary screen, fluorescence polarization, HEK cells, FAbetaB substrate; Insulin-degrading enzyme (Homo sapiens), P14735; FAbetaB cleavage; inhibition, % at 5.59 µM; 320,000 compounds, 0.41% hits; AID 434962, 2010;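 active means percent inhibition above the average of all tested compounds plus 3 SD, set per screening campaign, cut at about 16% in these data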;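 further: IDE supplied by intact live HEK cells; FP after avidin binding of uncleaved biotin substrate so inhibition keeps polarization high; 0% = DMSO wells and 100% = 60 µM reference IDE inhibitor Ii1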
Myeloid diff MLP = induction of myeloid progenitor differentiation, primary screen, cell-based, flow cytometry, MLPCN library; ER-HoxA9 myeloid progenitors, lysozyme-GFP differentiation; calls only at 10 µM; 360,000 compounds, 1% hits;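 active means normalized GFP-positive differentiation at or above the plate's own cutoff, the solvent-only control mean plus 3 SD; inconclusive means no clear call, values can overlap the other calls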;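 further: cells exposed to compound for four days before flow analysis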
TPT1 inhibitor = Candida albicans TPT1 enzyme inhibitors, primary screen, biochemical, fluorescence polarization. tRNA 2'-phosphotransferase TPT1 (Candida albicans SC5314). recombinant caTPT1, FP RNA substrate dephosphorylation. inhibition, % at 5 µM. 300,000 compounds, 0.81% hits;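 active means inhibition above the mean of all tested compounds plus 3 SD, set per screening campaign, cut at about 24% in these data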;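 further: plate controls were DMSO alone for no effect and ferristatin control at 100 nM for full effect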
IDE act = human IDE activators in live cells, primary screen, fluorescence polarization, HEK cells, FAbeta-B substrate. FAbeta-B cleavage; 0% vehicle, 100% cell-free pure enzyme wells. activation, % at 5.96 µM. 340,000 compounds, 0.073% hits. AID 493087, 2011;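 active means activation above the mean of all tested compounds plus 3 SD, set per screening campaign, cut at about 17% in these data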
CRFBP-R2 block = antagonists of CRF-BP/CRF-R2 complex, primary screen, cell-based, HEK293, calcium dye fluorescence, uHTS | CRF-induced calcium fluorescence | inhibition, % at 11.8 µM | 350,000 compounds, 0.59% hits | AID 588475, 2011;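 active means inhibition of the ligand-induced calcium signal above about 50% at the single tested concentration, limit read from the data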
CRFBP-R2 agonist = agonists of CRF-BP/CRF-R2 complex, primary screen, cell-based, HEK293, calcium dye fluorescence, uHTS. 350,000 compounds, 0.46% hits. calcium dye fluorescence (FLIPR); percent of saturating CRF peptide response. activation, % at 13.2 µM. CRF-binding protein / CRF receptor 2 complex (human). AID 588473, 2011;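 active means activation of at least 50%, plus an integration ratio under a set limit after plate pattern correction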;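 further: plate controls were neutral control wells without compound for no effect and CRF at EC100 for full effect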
An asterisk follows results filed as active; i = inactive; ? = inconclusive; . = no result shown; + = active, no number; ! = a repeat was not active. Only some compounds are listed: those with a hit (about 2.6% of all), similar ones and a draw of the others.

SMILES | IDE inh | Myeloid diff MLP | TPT1 inhibitor | IDE act | CRFBP-R2 block | CRFBP-R2 agonist
Cc1cc(C)c(-c2nc3ccccc3s2)[nH]1 | 5.3 | + | 1.8 | -2.8 | -21.4 | 0.4
O=C(CCC(=O)N(CC(=O)NC1CCCCC1)c1ccc(F)cc1)Nc1ccccn1 | 2.6 | i | -0.7 | 1.8 | -10.2 | 0.2
Cc1cccc(Nc2nc(N)nc(-c3oc4ccccc4c3C)n2)c1 | 3.6 | + | -3.5 | 1.8 | -9.3 | -1.0
Cc1nn(C(C)C(=O)NNC(=S)Nc2ccc(Cl)cc2)c(C)c1[N+](=O)[O-] (centres undefined) | -3.2 | i | 1.5 | 5.1 | -0.5 | 1.2
COc1cc(OC)c2c(-c3ccccc3)cc(=O)oc2c1C(CCN1CCCCC1)c1ccc2c(c1)OCO2 (centres undefined) | 0.8 | i | -0.2 | 1.3 | -17.5 | 13.7
CCc1nnc(NS(=O)(=O)c2ccc(N=Cc3c(C)[nH]n(-c4cccc(Cl)c4)c3=O)cc2)s1 | 6.4 | i | -0.6 | 1.5 | 51.0* | -0.9
CCc1ccc(S(=O)(=O)NCC2(N3CCOCC3)CCCCC2)cc1 | -0.6 | i | . | 0.1 | -21.7 | 53.7*
Cc1ccc(-c2cn(-c3ccc(SC(F)F)cc3)c3[n+]2CCC3)cc1 | -2.2 | + | 1.3 | 3.1 | 14.1 | -0.5
CCc1ccc(-c2cc3c(=O)n(CC(=O)NCCCN4CCC(Cc5ccccc5)CC4)nc(C)n3n2)cc1 | 0.2 | ? | -0.5 | 6.3 | 100.8* | 2.2
CCCN1CCN(C(=S)Nc2ccc([N+](=O)[O-])cc2)CC1 | -1.4 | + | -1.3 | -0.7 | 1.7 | 2.5
O=S(=O)(N/N=C\C=C\c1ccccc1)c1ccc(Br)cc1 | 1.1 | i | 2.4 | -5.1 | 4.6 | -5.3
NNC(=O)c1[nH]c2ccc(Br)cc2c1-c1ccccc1 | -4.4 | + | -4.2 | 6.0 | -32.8 | -1.0
COC(=O)c1ccccc1NC(=O)[C@@H]1CCC(=O)N1C1OC(=O)c2c1ccc(OC)c2OC (some centres undefined) | 10.8 | + | -3.0 | 4.0 | 15.2 | -2.5
COc1ccc(NC2CCCN(C(=O)c3cccc(C)n3)C2)cc1OC (centres undefined) | 5.5 | i | -0.5 | 7.6 | 102.7* | 0.5
Cc1ccc(S(=O)(=O)Nc2ccc3c4c(cccc24)CC3)c(C)c1 | -0.2 | + | 3.1 | 1.8 | -22.1 | -1.4
c1ccc(-c2noc(CN3CCN(c4cnccn4)CC3)n2)cc1 | 3.6 | i | -0.8 | 6.1 | 73.6* | -0.1
CCOC(=O)/C(=C/C=C1\Sc2cc(C)c(C)cc2N1CC)C(C)=O | . | + | . | -123.8 | -92.6 | 156.3*
Nc1ccc2c3c(cccc13)-c1ccccc1-2 | . | + | . | -22.0 | -216.4 | 196.8*
CC(=O)Nc1ccc(SCCCC(=O)c2ccccc2)cc1 | 1.5 | i | -2.1 | 3.9 | 13.3 | -2.2
CC(C)(C)OC(=O)N1CCN(Cc2ccc(F)c(B(O)O)c2)CC1 | . | + | . | 0.7 | 0.6 | 0.9
CCCCc1ccc(N/C(N)=N/c2nc(C)cc(C)n2)cc1 | -5.9 | i | 0.6 | . | -81.3 | 101.9*
CC(C)(C)NC(=O)CN(C(=O)c1snc(C(=O)NC2CCCCC2)c1N)c1ccccc1F | -1.4 | i | -1.6 | 4.3 | 7.0 | 0.3
O=C(COC(=O)c1ccc2ccccc2n1)NCc1ccccc1 | -0.5 | i | -3.6 | 1.9 | 30.9 | -1.1
CCCc1c(Cc2cccc(F)c2)ncn1Cc1cccc(-c2ccccc2)c1 | . | + | . | . | . | .
CCCNC(=O)c1ccc2c(=O)c(O)c(-c3ccsc3)[nH]c2c1 | -1.9 | + | -37.4 | 4.7 | -10.2 | 34.7
SMILES | IDE inh | Myeloid diff MLP | TPT1 inhibitor | IDE act | CRFBP-R2 block | CRFBP-R2 agonist
Cc1ccc(S(=O)(=O)c2nnn3c2nc(N2CCOCC2)c2ccccc23)cc1C | 3.1 | i | -0.6 | 0.8 | 55.4* | 0.6
O=C(c1ccc(COc2ccccc2Cl)o1)N1CCN(Cc2ccc3c(c2)OCO3)CC1 | 4.6 | i | -1.8 | 3.2 | 59.5*! | 1.3
CN1CC=C2C(C#N)=C(N)C(C#N)(C#N)C(CCc3ccccc3)C2C1 (centres undefined) | 3.5 | i | -31.3 | 3.6 | -58.5 | 59.4*
CCCCn1nnnc1C1(C)CCC(=O)N1CCCN1CCOCC1 (centres undefined) | . | i | . | . | . | .
COc1ccc(/C(O)=C2/C(=O)C(=O)N(CCN(C)C)C2c2cccnc2)cc1C (centres undefined) | -6.2 | i | -1.7 | 4.9 | 4.9 | 94.3*
CCN(CC)S(=O)(=O)c1cc(C(=O)c2nccn2C)ccc1Cl | -0.7 | + | 2.1 | 6.4 | 1.7 | 2.8
CCOC(=O)c1sc(NC(=O)c2cc(-c3ccccc3)nc3ccccc23)c(C#N)c1C | 1.8 | i | 6.3 | -3.8 | 34.8 | 53.1*
COC(=O)c1c(NC(=O)c2ccco2)sc2c1CCN(C(C)C)C2 | 7.8 | i | 0.7 | 3.4 | -5.3 | 51.8*
COc1ccc(C(=O)N2CCCN(C)CC2)cc1S(=O)(=O)N(C)Cc1ccccc1 | -3.1 | i | . | 3.2 | 1.9 | -0.2
CC(C)(C)C1CCc2c(sc(NC(=O)C3CC=CCC3C(=O)O)c2C#N)C1 (centres undefined) | 2.8 | i | 2.0 | -0.4 | 61.4* | -2.6
C=CCNC(=O)C1CCN(S(=O)(=O)CC)CC1 | 2.0 | i | -2.4 | 3.0 | -26.5 | -0.7
O=C(OCC(=O)N1CCOCC1)c1cc(F)c(F)cc1Cl | 0.3 | i | -5.4 | 3.7 | 5.3 | -0.8
Cc1c(C(=O)O)sc2nc3n(c(=O)c12)CCCCC3 | -3.4 | i | -4.0 | 2.1 | -2.5 | 0.1
O=C(O)c1ccc(CSc2n[nH]c(-c3ccco3)n2)cc1 | 9.1 | i | -1.0 | 0.8 | -10.8 | -0.4
CN(CCCC(=O)NCc1ccco1)S(=O)(=O)c1ccccc1 | 2.6 | + | -2.6 | 3.8 | 11.8 | -0.4
CC1CC(C)CN(C(=O)COC(=O)c2cccc(S(=O)(=O)N(C)c3ccccc3)c2)C1 (centres undefined) | . | i | . | -1.8 | 10.2 | -1.0
